High-throughput results from PubChem.
This is a sample that favours compounds with a hit; in the whole collection about 12% have one here.
WT yeast gro inh: growth inhibition of WT yeast, mitochondrial fusion screen. mitochondrial fusion phenotypic screen, WT strain. inhibition, % at 10 µM. hit rate 2.1% among 190,000; in the data active = inhibition above about 58%; tested in S. cerevisiae
L major viab: inhibitors of Leishmania major promastigote growth | Leishmania major promastigotes, resazurin fluorescence viability | inhibition, % at 10 µM | hit rate 9% among 200,000 | AID 1063; in the data active = inhibition above about 50%;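 also: promastigotes grown with compound for 44 hours at 28 °C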
CHOP inh: blocks CHOP induction under ER stress | CHO-K1 CHOP-promoter luciferase, tunicamycin-induced, 15-18 h | inhibition, % at 10 µM | hit rate 3.8% among 220,000 | AID 2732;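 active = compounds that reduced the stress-induced luciferase reporter signal by more than about 70% of percent inhibition, limit read from the data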;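 also: 0% = tunicamycin plus vehicle and 100% = wells without tunicamycin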
Arbovirus inh: arbovirus infection inhibition; arbovirus infection cell-based antiviral screen; hit rate 0.37% among 200,000; AID 1251; inhibition, % at 10 µM; in the data active = inhibition above about 30%
Numbers without * were called inactive; · = not tested or not shown.

SMILES | WT yeast gro inh | L major viab | CHOP inh | Arbovirus inh
COc1ccc(/C=N/NC(=O)C2c3ccccc3Oc3ccccc32)c(OC)c1 | -0.9 | -2.3 | 27.3 | -2.0
Fc1ccc(Nc2nc(-c3ccncc3)nc3ccccc23)cc1F | 4.7 | 81.0* | 9.3 | 9.4
O=S(=O)(NCCSc1ccc(Cl)cc1)c1ccc(F)cc1 | -11.1 | 4.5 | 70.7* | -3.3
CCCCN(CCCC)CC(O)COc1ccccc1C(=O)Nc1ccccc1 (centres undefined) | -10.4 | 90.8* | 46.9 | 3.1
CCCC(C(=O)NC(C)(C)C)N(C(=O)c1snc(C(N)=O)c1N)c1ccc2c(c1)OCCO2 (centres undefined) | -4.8 | 52.3* | 54.8 | -9.4
CC(/C=C1\N=C(SCc2ccccc2)SC1=O)=C\c1ccccc1 | -9.0 | -2.2 | 23.4 | -8.5
COc1ccc(-c2csc(NS(=O)(=O)c3ccc([N+](=O)[O-])cc3)n2)cc1 | 20.4 | -6.8 | 41.5 | 11.2
CC1(C)COCN1S(=O)(=O)c1ccc(C(=O)Nc2nnc(-c3ccc(Cl)s3)o2)cc1 | 4.0 | 99.0* | 65.2 | -12.7
CCC(C)(C)n1nnnc1C(c1ccc2ncccc2c1)N1CCN2CCCC2C1 (centres undefined) | 0.1 | 69.7* | 3.1 | 3.7
O=c1[nH]nc(SCc2ccccc2)n1C1CC2C=CC1C2 (centres undefined) | · | · | 6.9 | ·
CC(=O)NC(c1ccc(Cl)cc1)c1c(O)ccc2ccc(O)cc12 (centres undefined) | -11.8 | 44.1 | 1.3 | 6.0
CCOc1ccccc1Nc1nnc(SCC(=O)NC(=O)c2cccn2C)s1 | 9.5 | 55.7* | 6.4 | 3.2
Cc1nc([N+](=O)[O-])c(Br)n1Cc1ccccc1 | · | · | -180.1 | ·
Cc1nc([N+](=O)[O-])c(Br)n1CC(=O)c1cccc([N+](=O)[O-])c1 | -11.9 | 86.2* | -57.2 | -23.9
C=CCNCCOCCOc1ccc(Cl)cc1C(C)(C)C | 35.8 | 99.5* | 3.7 | -26.1
COc1ccc2cc(C(c3nnnn3CC3CCCO3)N3CCOCC3)c(=O)[nH]c2c1 (centres undefined) | 3.1 | -9.0 | -1.6 | -0.3
Cc1onc(-c2c(F)cccc2Cl)c1C(=O)OCC(=O)c1c(N)n(C)c(=O)n(C)c1=O | -10.0 | 76.5* | 26.4 | 2.6
O=c1c(C(c2ccc(F)cc2)c2c(O)nc3n(c2=O)CCS3)c(O)nc2n1CCS2 | · | · | 14.5 | ·
CCc1cc2c(=O)[nH]c(N3CCCC3)nc2s1 | -3.1 | -5.9 | -6.9 | -1.8
CSc1nc(-c2ccc(N(C)C)cc2)c(C#N)c(=O)n1C | -8.5 | -3.8 | -28.6 | -3.3
CCOC(=O)c1sc2ncn(/N=C/c3ccc(O)c(OC)c3)c(=O)c2c1C | 6.8 | 27.6 | 62.1 | -3.1
COc1ccc(C(=O)NN(C)c2nc(-c3ccccc3)nnc2C(F)(F)F)cc1 | 64.1* | -15.0 | 14.3 | 8.2
COC(=O)c1cc(NS(=O)(=O)c2ccc(C(C)C)cc2)ccc1N1CCOCC1 | · | · | 11.9 | ·
O=C1/C(=C\c2ccco2)CCC/C1=C\c1ccco1 | 0.6 | 24.1 | 87.4* | 4.7
COC(=O)c1ccc(N2CCC(c3cc(-c4ccc(OC)cc4)n[nH]3)CC2)c([N+](=O)[O-])c1 | 36.2 | 21.4 | 78.8* | -28.3
SMILES | WT yeast gro inh | L major viab | CHOP inh | Arbovirus inh
CCOC(=O)C1=NN(c2ccc(Cl)cc2)C(=O)C1 | · | · | -2.6 | ·
O=C(O)CCc1nn2c3ccccc3nc2n(Cc2ccccc2)c1=O | -12.1 | 6.1 | 0.8 | 3.3
Cc1ccnc(NC(=O)CCC(=O)N(CC(=O)NC2CCCCC2)Cc2cccs2)c1 | -6.3 | 26.2 | 11.8 | -4.0
O=C(/C=C(/c1ccc(Cl)cc1)n1cncn1)c1ccccc1 | -6.5 | 94.4* | -5.4 | -12.5
COc1cccc(-n2c(SCc3cc(=O)oc4cc(O)c(O)cc34)nc3ccccc3c2=O)c1 | -7.7 | -7.5 | 31.3 | 8.3
O=C(CCl)N(c1ccccc1)c1ccccc1 | -11.5 | 77.2* | -35.6 | -31.4
C=CCOc1ccccc1CNn1nnnc1N | -2.9 | 1.0 | 44.4 | 8.5
CCOC(=O)c1cc(C(=O)NC(C)c2ccccc2)c(C)[nH]c1=O (centres undefined) | -3.7 | 5.7 | 11.2 | -13.0
N#C/C(=C\c1c(N2CCCCC2)nc2ccccn2c1=O)C(=O)NC1CCS(=O)(=O)C1 (centres undefined) | -15.6 | 55.5* | 20.0 | 6.7
CN(C)CCCNC(=O)COc1ccc(Br)cc1Cl | -9.9 | 91.4* | -22.2 | 5.1
CC(=O)Nc1ccc(S(=O)(=O)N2CCN(CCCOc3ccccc3Cl)CC2)cc1 | -2.6 | 11.9 | 44.0 | -0.4
CCOc1ccc2c(c1)C(N(CCN1CCOCC1)C(=S)Nc1ccccc1OC)CC(C)(C)O2 (centres undefined) | 12.8 | 58.5* | -2.3 | 8.1
O=C(Cc1ccccc1Cl)N1CCN(c2ncccn2)CC1 | -5.2 | -7.4 | -15.3 | 24.6
